Only some compounds are listed: those with a hit (about 5% of all), similar ones and a draw of the others.
USP10 block: inhibitors of human USP10 deubiquitinase; inhibition, % at 20 µM; purified USP10, Ub-rhodamine fluorescence, 60 min; actives 1.1% (n = 47,000)
Target sequence (Q14694 whole entry, looked up): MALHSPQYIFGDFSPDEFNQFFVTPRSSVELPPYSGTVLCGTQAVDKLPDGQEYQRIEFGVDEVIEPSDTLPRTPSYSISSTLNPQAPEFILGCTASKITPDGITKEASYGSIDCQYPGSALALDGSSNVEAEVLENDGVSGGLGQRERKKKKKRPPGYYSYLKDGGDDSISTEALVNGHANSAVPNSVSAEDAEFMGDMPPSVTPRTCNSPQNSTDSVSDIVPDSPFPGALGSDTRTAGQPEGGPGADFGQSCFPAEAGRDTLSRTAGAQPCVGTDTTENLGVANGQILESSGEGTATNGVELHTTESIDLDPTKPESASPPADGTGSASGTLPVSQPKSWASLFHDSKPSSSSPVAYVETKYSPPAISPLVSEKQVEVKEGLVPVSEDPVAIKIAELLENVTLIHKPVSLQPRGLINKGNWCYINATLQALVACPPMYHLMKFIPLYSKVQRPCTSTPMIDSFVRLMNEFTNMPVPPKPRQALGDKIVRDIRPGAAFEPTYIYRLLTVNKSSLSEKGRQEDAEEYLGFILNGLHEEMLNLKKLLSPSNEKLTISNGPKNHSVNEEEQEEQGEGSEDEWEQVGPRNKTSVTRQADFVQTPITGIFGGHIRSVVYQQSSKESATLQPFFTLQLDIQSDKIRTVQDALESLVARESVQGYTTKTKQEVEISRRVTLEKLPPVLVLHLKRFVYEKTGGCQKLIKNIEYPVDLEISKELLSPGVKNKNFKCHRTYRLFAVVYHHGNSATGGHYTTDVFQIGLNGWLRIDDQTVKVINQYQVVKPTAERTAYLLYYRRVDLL
OTUD3 inh: inhibitors of human OTUD3 deubiquitinase; purified OTUD3, Ub-rhodamine fluorescence, 2 h; inhibition, % at 25 µM; actives 0.7% (n = 47,000)
USP8 block: inhibitors of human USP8 deubiquitinase; inhibition, % at 20 µM; Ubiquitin carboxyl-terminal hydrolase 8 (Homo sapiens), P40818; actives 4.2% (n = 47,000); purified USP8, Ub-rhodamine cleavage fluorescence, 30 min
USP7 inh: inhibitors of human USP7 deubiquitinase; Ubiquitin carboxyl-terminal hydrolase 7 (Homo sapiens), Q93009; actives 0.3% (n = 47,000); purified USP7, Ub-rhodamine cleavage fluorescence; inhibition, % at 20 µM
UCHL1 block: inhibitors of human UCHL1 deubiquitinase. purified UCHL1, Ub-rhodamine cleavage fluorescence. actives 0.2% (n = 47,000). Ubiquitin carboxyl-terminal hydrolase isozyme L1 (Homo sapiens), P09936. inhibition, % at 20 µM
Each line names hits and unclear results; the compound was inactive in the other large screens. Rule as the data show it: active = inhibition above about 30%; inactive = the rest.

CCCn1c(=O)n(CC(=O)c2ccccc2F)c2c(C(N)=O)nc(-c3ccco3)nc21	USP8 block 58.8
CCCC[C@@H](C)/C=C(C)/C=C(\C)C(=O)NC1=C[C@](O)(/C=C/C=C/C=C/C(=O)NC2=C(O)CCC2=O)[C@@H]2O[C@@H]2C1=O	OTUD3 inh 69, UCHL1 block 34
Cc1ccc(NC(=O)CCCN2C(=O)c3cccnc3Sc3ccccc32)cc1	none
O=C(C1CCN(S(=O)(=O)c2ccc3c(c2)CCCC3)CC1)N1CCOCC1	none
Cc1ccc(-c2cc(C(=O)Nc3ccc4c(c3)OCCO4)c3ccccc3n2)o1	none
COCCn1ccc2nc(C)c(C(=O)Nc3ccc(OC)cc3)cc2c1=O	none
CCn1c(=O)n(CC(=O)c2ccc(F)cc2F)c2c(C(N)=O)nc(-c3ccco3)nc21	USP8 block 47.6
O=C(c1ccc(OCC2CCN(C(=O)C3CCCC3)CC2)cc1)N1CCOCC1	none
O=C(COC(=O)c1ccc2c(c1)OCO2)Nc1ccc(N2CCCCC2)cc1	none
COCCCN1CCS(=O)(=O)c2c(Cl)c(F)nc(Oc3ccccc3)c21	USP8 block 35.0
CC(C)(C)OC(=O)N1CCc2nnc(C3CCN(C(=O)c4ccccc4)CC3)n2CC1	none
O=C(/C=C1\NCCc2cc3c(cc21)OCCCO3)c1ccc(OC(F)(F)F)cc1	USP8 block 53
CC(=O)c1oc2nc3c(c(-c4ccc(Cl)cc4)c2c1N)CCc1ccccc1-3	OTUD3 inh 37, USP8 block 65
COc1ccc(C2c3c(-c4ccccc4O)n[nH]c3C(=O)N2Cc2ccco2)cc1OC (stereo not drawn)	none
CCc1nc(-c2cccc(NC(=O)C3CC(=O)N(c4ccccc4)C3)c2)no1 (stereo not drawn)	none
CN1[C@@H](CCC(=O)N2CCN(c3ccccn3)CC2)CNC(=O)[C@@H]2[C@H]1CCN2C1CCCCC1	USP8 block 39.0
COc1ccc(S(=O)(=O)Nc2ccc3nn(C)cc3c2)cc1	USP8 block 77
O=c1[nH]c(C2CCN(S(=O)(=O)c3ccc(S(=O)(=O)NC4CCCCC4)cc3)CC2)nc2c1nnn2Cc1cccc(F)c1	none
CCOC(=O)c1ccc(NC(=O)c2cnc(N3CCOCC3)nc2)cc1	OTUD3 inh 30
COc1ccc(C2CC(=O)c3cnc4c(c3C2)c(=O)n(C)c(=O)n4C)cc1 (stereo not drawn)	none
CCN1C(=O)Cc2cc(NS(=O)(=O)c3ccc(OC)cc3)ccc21	none
O=C1C=C(O)c2c(O)cccc2C1=O	USP8 block 79
O=C(c1cnc2ccccc2n1)N1CCC(S(=O)(=O)c2ccc(-c3ccco3)cc2)CC1	USP8 block 56
Cc1ccc(CN2CC[C@@H]3[C@H]2C(=O)NC[C@H](CCC(=O)N2CCN(c4ccccn4)CC2)N3C)cc1	none
COCCn1ccc2nc(C)c(C(=O)N3CCN(c4ccc(F)cc4)CC3)cc2c1=O	none
CC1CCN(C(CNC(=O)c2ccccc2)c2ccco2)CC1 (stereo not drawn)	none
Cc1ccc(NC(=O)Cc2nnc3c(-c4nc(C5CC5)no4)cccn23)cc1	USP10 block 48.3, USP8 block 97.2, USP7 inh 57.9, UCHL1 block 59.2
COc1ccc(Cn2ccc3nc(N4CCOCC4)c(C#N)cc3c2=O)cc1	none
Cc1cnc(NC(=O)c2cc3c(C)nn(Cc4ccccc4Cl)c3s2)s1	USP8 block 56
N#Cc1c(N)nc2c(c1-c1ccccc1)CCc1ccccc1-2	none
CCCN(Cc1ccc(F)cc1)Cc1cc(=O)c2cc(Cl)ccc2[nH]1	none
CCN(CC)C(=O)Cn1cc(C(=O)C(=O)N2CCCCC2C)c2ccccc21 (stereo not drawn)	none
COc1ccc(-c2csc3ncn(CC(=O)NCc4ccccc4)c(=O)c23)cc1	none
O=C(COc1ccccc1-c1nnc(-c2ccccc2)o1)NCc1ccc(F)cc1	USP8 block 56
Cc1ccc(NC(=O)Cn2nc3c4c5c(sc4ncn3c2=O)CCCC5)cc1C	none
CC(C)(C)C(=O)[C@@H]1[C@@H](C(=O)c2ccc3c(c2)OCO3)[C@@]2(C(=O)Nc3ccccc32)[C@H]2c3ccccc3C=CN12	USP8 block 93
COc1ccc(OCCn2c(C3CC(=O)N(c4cccc(C)c4)C3)nc3ccccc32)cc1 (stereo not drawn)	none
Cc1cc(NC(=O)Cc2nc(C)c(C(=O)NC3CC3)s2)ccc1F	none
O=C(CSc1ccc2nnc(-c3cccc(F)c3)n2n1)N1CCCc2ccccc21	OTUD3 inh 40, USP8 block 38
O=C(c1cccs1)N1CCC(Nc2ncnc3c2CCC3)CC1	none
Cn1c(SCC(=O)NCc2ccccc2)nnc1-c1cc2ccccc2o1	USP8 block 30
Cc1ccc(C(=O)N2CCN(C3CCN(Cc4c(C)noc4C)CC3)C(=O)C2)cc1	none
O=C(Nc1cccc(OC(=O)c2ccc3c(c2)OCO3)c1)c1ccccc1	none
CCCCC/C=C/C=C/C(=O)OC1C(O)CC(c2ccc3c(c2O)C(=O)c2c(O)cc4cc(C)cc(O)c4c2C3=O)OC1C (stereo not drawn)	USP8 block 57
O=C(Nc1cc(=O)[nH]c2nc(COc3ccccc3)nn12)c1ccc(Cl)cc1	USP8 block 35
O=c1[nH]c(C2CCN(S(=O)(=O)c3ccc(S(=O)(=O)N4CCOCC4)cc3)CC2)nc2c1nnn2Cc1cccc(Cl)c1	USP8 block 35
Cn1c(=O)c(N2CCCC(C(=O)NCCCc3ccccc3)C2)nc2cccnc21 (stereo not drawn)	none
CSc1cccc(NC(=O)CCc2nc3cccnc3n2Cc2ccccc2)c1	none
Cc1cc(C)cc(NC(=O)Nc2nnc(CC(=O)N3CCOCC3)s2)c1	none
O=C(c1ccc2c(c1)OCO2)[C@@H]1[C@H](C(=O)OC(c2ccccc2)c2ccccc2)N2c3ccccc3C=CC2[C@@]12C(=O)Nc1ccccc12 (stereo partly drawn)	none
COc1ncccc1C(=O)N1C[C@H]2CC[C@@H](Nc3cnccn3)[C@H]2C1	none
COc1ccc(C(=O)CSc2nnc(-c3cc4cccc(OC)c4o3)n2C)cc1OC	none
c1csc(-c2nc(Nc3ccc4c(c3)CCC4)c3ccccc3n2)c1	USP8 block 57.3
Cn1cccc1C(=O)N1C[C@@H]2C[C@H]1C[C@@H]2NC(=O)c1ccccc1	none
Cc1csc2ncc(C(=O)N3CCN(c4ccccc4)CC3)c(=O)n12	none
CC(C)(C)c1ccc(C2CC(=O)C3=C(C2)Nc2ccccc2N(C(=O)CCC(=O)O)C3c2cccc([N+](=O)[O-])c2)cc1 (stereo not drawn)	USP10 block 33
Cc1cccc(O)c1C(=O)OC(C)c1cccc2nc3c(C(=O)O)cc4c(c3nc12)C(C)c1cccc2c1N4c1cccc(C(=O)O)c1N2 (stereo not drawn)	USP10 block 99, OTUD3 inh 101, USP8 block 95, USP7 inh 100, UCHL1 block 95
O=C(Nc1cc(=O)[nH]c2nc(COc3ccccc3)nn12)c1ccccc1	none

Screens deposited in PubChem BioAssay by Buhrlage Lab, Dana-Farber Cancer Institute and Novartis Institutes for BioMedical Research (Cambridge, Mass).
